Compounds without any hit were thinned out: in the full panel of roughly 83,000, 20% have a hit.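 Plates (96-well) were seeded with cells, treated with compound at one concentration, and incubated for 48 hours before percent growth was determined.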 Values without a mark were called inactive. Calls of active or inactive are those of the source. Rule for the calls: active = growth percent below 10; inactive = the rest.

Experimental findings from PubChem BioAssay (NCI) are described below.

Test systems include NCI-H23 lung; NCI-H226 lung; NCI-H322M lung; HOP-62 NSCLC; NCI-H460 lung; HOP-92 NSCLC; NCI-H522 lung; A549/ATCC NSCLC; 786-0 renal; COLO 205 colon; DU-145 prostate; K-562 leukemia; MALME-3M melanoma; MDA-MB-231 breast; RXF 393 renal; SF-268 CNS; SF-295 CNS; SF-539 CNS; UACC-257 melanoma; M14 melanoma.
What all share (assay): NCI-60 one-dose screen, 48 h (100 = growth as untreated, 0 = no growth, -100 = all killed)
Holding throughout (conditions): 10 µM unless noted

`COc1ccc2c(c1)Oc1nc(N)c(C#N)c(N)c1C2Sc1ccc(O)cc1` (centres undefined): the growth with NCI-H23 lung was 93%; in the experiment on NCI-H226 lung, 94.5%; in the experiment with NCI-H322M lung it was 100%; with HOP-62 NSCLC, 94.5%; in the experiment with NCI-H460 lung, 104%; with HOP-92 NSCLC, 92.4%. The growth was -37.8% (active) in the experiment with NCI-H522 lung; 98.4% in the experiment with A549/ATCC NSCLC; 106% in the experiment with 786-0 renal; 79.7% with COLO 205 colon; 105% in the experiment on DU-145 prostate; 14.6% in the experiment with K-562 leukemia. Moreover, the growth in the experiment with MALME-3M melanoma is 70.8%; in the experiment with MDA-MB-231 breast it was 79.4%; with RXF 393 renal it was 90.8%; with SF-268 CNS, 95%; with SF-295 CNS, 104%; in the experiment with SF-539 CNS, 99.4%. The growth with UACC-257 melanoma is 105%; in the experiment with M14 melanoma, 103%.

As for `Cc1nnc(/N=C2\NC(=O)/C(=C/c3ccc(N(C)C)cc3)S2)s1`, the growth was 81.7% with NCI-H23 lung; 89.2% in the experiment with NCI-H226 lung; 85.5% with NCI-H322M lung; 65.8% in the experiment with HOP-62 NSCLC; 33.2% in the experiment with NCI-H460 lung; 85.1% with HOP-92 NSCLC. For the same molecule, the growth with NCI-H522 lung was 2.45% (active); in the experiment with A549/ATCC NSCLC, 63.5%; in the experiment on 786-0 renal, 76.8%; with COLO 205 colon, 98.7%; in the experiment with DU-145 prostate, 84%; in the experiment on K-562 leukemia, 49.7%. Further, the growth was 56.9% in the experiment on MALME-3M melanoma; 103% with MDA-MB-231 breast; 76.9% in the experiment on RXF 393 renal; 73% in the experiment on SF-268 CNS; 47.9% in the experiment with SF-295 CNS; 83.7% in the experiment with SF-539 CNS. In addition, the growth in the experiment with UACC-257 melanoma is 83.3%; in the experiment with M14 melanoma, 51.1%.

Take `C=C1C(=O)O[C@H]2[C@H]1CC/C(COC(=O)CCCCCCCC(=O)OC/C1=C/CC[C@@]3(C)O[C@H]3[C@H]3OC(=O)C(=C)[C@@H]3CC1)=C\CC[C@@]1(C)O[C@@H]21`: the growth was 2.7% (active) in the experiment on NCI-H23 lung; 47% with NCI-H226 lung; 84.7% in the experiment on NCI-H322M lung; 79.2% in the experiment on HOP-62 NSCLC; 61.4% with NCI-H460 lung; 17.9% with HOP-92 NSCLC. Further, the growth is -71.1% (active) with NCI-H522 lung; 82.6% in the experiment on A549/ATCC NSCLC; 4.86% (active) with 786-0 renal; -61.6% (active) in the experiment on COLO 205 colon; 27.8% in the experiment on DU-145 prostate; 3.32% (active) with K-562 leukemia. Also, the growth in the experiment with MALME-3M melanoma is -19.7% (active); in the experiment with MDA-MB-231 breast, -10.3% (active); in the experiment on RXF 393 renal, -70.6% (active); with SF-268 CNS it was 30.9%; with SF-295 CNS it was 86.7%; in the experiment with SF-539 CNS it was -1.74% (active). Besides, the growth with UACC-257 melanoma is 58.2%; in the experiment with M14 melanoma it was 8.2% (active).

Take `COc1cc(N=Nc2cc(S(=O)(=O)O)cc3cc(S(=O)(=O)O)cc(O)c23)c(C)cc1N=Nc1c(S(=O)(=O)O)cc2cc(Nc3ccccc3)ccc2c1O`: the growth in the experiment on NCI-H23 lung is 99.8%; in the experiment on NCI-H226 lung, 114%; in the experiment on NCI-H322M lung, 93.7%; in the experiment with HOP-62 NSCLC, 102%; in the experiment on NCI-H460 lung it was 106%; in the experiment on HOP-92 NSCLC, 103%. In addition, the growth in the experiment with NCI-H522 lung was 80.1%; in the experiment on A549/ATCC NSCLC it was 101%; in the experiment with 786-0 renal it was 102%; with COLO 205 colon, 129%; in the experiment on DU-145 prostate, 103%; in the experiment with K-562 leukemia it was 84.6%. Moreover, the growth was 93.8% in the experiment with MALME-3M melanoma; 107% in the experiment with MDA-MB-231 breast; 129% in the experiment on RXF 393 renal; 98.2% with SF-268 CNS; 109% with SF-295 CNS; 103% with SF-539 CNS. In addition, the growth in the experiment with UACC-257 melanoma was 111%; in the experiment on M14 melanoma, 102%.

As for `Cc1nn(-c2ccc(-c3ccc(OC(F)(F)F)cc3)cc2)c2nc(-c3ccccc3)nc(N)c12`, the growth in the experiment with NCI-H23 lung was 97.7%; in the experiment on NCI-H226 lung, 88.4%; in the experiment with NCI-H322M lung, 86.4%; in the experiment with HOP-62 NSCLC it was 95.8%; in the experiment with NCI-H460 lung, 83.2%; with HOP-92 NSCLC, 66.4%. In addition, the growth was 83.7% with NCI-H522 lung; 85.2% in the experiment on A549/ATCC NSCLC; 93.8% with 786-0 renal; 121% with COLO 205 colon; 104% in the experiment on DU-145 prostate; 93.1% in the experiment on K-562 leukemia. The growth with MALME-3M melanoma was 118%; in the experiment on MDA-MB-231 breast it was 85.1%; in the experiment with RXF 393 renal, 104%; in the experiment with SF-268 CNS, 97.2%; in the experiment on SF-295 CNS, 110%; with SF-539 CNS, 100%. The growth in the experiment on UACC-257 melanoma was 101%; in the experiment with M14 melanoma, 102%.

Turning to `NC(N)=NC(N)=Nc1cc2ccccc2c2ccccc12`, the growth with NCI-H23 lung is 44.8%; in the experiment with NCI-H226 lung it was 54.3%; with NCI-H322M lung it was 53.3%; in the experiment on HOP-62 NSCLC, 38.3%; with HOP-92 NSCLC it was -3.37% (active); in the experiment with NCI-H522 lung, 7.5% (active). In addition, the growth in the experiment on A549/ATCC NSCLC is 41.1%; in the experiment on 786-0 renal, 14.4%; with COLO 205 colon it was -59% (active); in the experiment on DU-145 prostate, 56.3%; in the experiment with K-562 leukemia it was 5.89% (active); in the experiment on MALME-3M melanoma it was -8.45% (active). Moreover, the growth was 15.6% in the experiment with MDA-MB-231 breast; 36.3% in the experiment on RXF 393 renal; 48% with SF-268 CNS; 53.3% in the experiment on SF-295 CNS; 59.9% in the experiment with SF-539 CNS; 74.4% in the experiment with UACC-257 melanoma. The growth with M14 melanoma was -33.4% (active).

`COc1cccc(NC(=O)Nc2ccc(Oc3ncnc4[nH]c(C)c(C)c34)cc2)c1`: the growth with NCI-H23 lung is 70.7%; with NCI-H226 lung, 105%; in the experiment on NCI-H322M lung, 105%; in the experiment on HOP-62 NSCLC, 97.5%; with NCI-H460 lung, 61.3%; in the experiment on HOP-92 NSCLC it was 110%. Further, the growth in the experiment on NCI-H522 lung is 57.8%; in the experiment with A549/ATCC NSCLC, 79.7%; with 786-0 renal, 109%; with COLO 205 colon, 102%; in the experiment on DU-145 prostate, 91.9%; in the experiment with K-562 leukemia, 83.7%. Also, the growth in the experiment on MALME-3M melanoma was 114%; in the experiment with MDA-MB-231 breast, 97.1%; in the experiment on RXF 393 renal it was 109%; in the experiment with SF-268 CNS, 81.3%; in the experiment on SF-295 CNS, 91.7%; in the experiment on SF-539 CNS, 64.6%. Further, the growth in the experiment with UACC-257 melanoma was 97.7%; in the experiment on M14 melanoma, 100%.

Consider `[2H]c1nc(Nc2ncc3cc(C(=O)N(C)C)n(C4CCCC4)c3n2)c([2H])c([2H])c1N1C([2H])([2H])C([2H])([2H])NC([2H])([2H])C1([2H])[2H]`, for which the growth was 67.1% in the experiment with NCI-H23 lung; 74.6% in the experiment on NCI-H226 lung; 71.5% in the experiment on NCI-H322M lung; 52.3% in the experiment with HOP-62 NSCLC; 59.1% in the experiment on NCI-H460 lung; 65.8% with HOP-92 NSCLC. For the same molecule, the growth is 61.8% in the experiment with NCI-H522 lung; 45% with A549/ATCC NSCLC; 52.9% with 786-0 renal; 28.1% in the experiment on COLO 205 colon; 88.4% with DU-145 prostate; 53.2% in the experiment with K-562 leukemia. The growth in the experiment with MALME-3M melanoma is 62.4%; in the experiment on MDA-MB-231 breast, 51%; in the experiment with RXF 393 renal, 62.9%; in the experiment on SF-268 CNS, 75.3%; in the experiment on SF-295 CNS it was 72.1%; in the experiment on SF-539 CNS it was 71.5%. Besides, the figures for the growth with UACC-257 melanoma and in the experiment with M14 melanoma were 60% and 70.7%, respectively.
